This is an account of results in PubChem BioAssay AID743129 (Broad Institute, 2013).

Entries with a potency or affinity are not part of this list. The source made the active and inactive calls.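 The calls were made as follows: active = cytotoxic compounds whose fitted half-maximal concentration is at most twice the highest valid tested dose; inconclusive = flat curve with 30 to 70% cell loss, or poor fit; inactive = the rest, including signal rising instead of falling.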

This test can be described thus: viability loss in HepG2 hepatoma cells – cell-based, ATP luminescence, dry powder, set 2, cytotoxicity control, dose response (AID 743129). To be noted: ATP luminescence (CellTiter-Glo), 72 h; series mostly up to 26 µM; activity change, negative = cytotoxicity: at the top concentration.
Take `CCOC(=O)c1c(-c2ccc(OC)cc2)csc1NC(=O)CN(C)CC(=O)N(C)C`: the “activity change, negative = cytotoxicity” value was 6.85% (inactive). On the same count and under the same terms, under `Cc1ccc(OCCn2cnc3ccccc32)cc1` stands -2.07% (inactive). The same measure, in the same setting: then `Cc1ccc2c(c1)[nH]c(=S)n2CCOc1ccccc1`, with 29.2% (inactive); and `Cc1ccccc1OCCn1c(=S)[nH]c2ccccc21`, with -14.9% (inactive); and `COC(=O)C1=C(C)N(Cc2ccccc2)C(=S)NC1c1ccc(Br)cc1` (stereo not drawn), with -2.68% (inactive). Still for that read-out and setting: then `CCOC(=O)c1c(-c2ccc(F)cc2)csc1NC(=O)CN1CCN(CC)CC1`, with -0.94% (inactive). As to `O=c1[nH]c2ccccc2n1CCOc1ccccc1`, the compound was classed as inactive.

Turning to `COC(=O)C1=C(C)N(Cc2ccc(Cl)cc2)C(=S)NC1c1ccc(Br)cc1` (stereo not drawn), the “activity change, negative = cytotoxicity” value was -1.77% (inactive). Still for that read-out and setting: then `Cc1ccc(C(C)C)c(OCCn2c(=S)[nH]c3ccccc32)c1`, with 39.7% (inactive).

For the compound `CCOC(=O)c1c(-c2ccc(F)cc2)csc1NC(=O)CN1CCN(C)CC1`, the “activity change, negative = cytotoxicity” value is 21.1% (inactive).

On to `Fc1ccccc1OCCn1c(=S)[nH]c2ccccc21`, for which the “activity change, negative = cytotoxicity” value was -13% (inactive).

For `Cc1cccc(OCCn2c(=S)[nH]c3cc(C(F)(F)F)ccc32)c1`, the “activity change, negative = cytotoxicity” value was -10.2% (inactive). Take `Cc1ccc(OCCn2c(=S)[nH]c3ccccc32)cc1`: the “activity change, negative = cytotoxicity” value was -23.9% (inactive). `COC(=O)C1=C(C)N(Cc2ccc(Br)cc2)C(=S)NC1c1ccc(F)cc1` (stereo not drawn): the “activity change, negative = cytotoxicity” value is 0.837% (inactive). Turning to `S=c1[nH]c2ccccc2n1CCOc1ccccc1`, the “activity change, negative = cytotoxicity” value is -11.9% (inactive). Regarding `S=c1[nH]c2cccc(Cl)c2n1CCOc1ccccc1`, the “activity change, negative = cytotoxicity” value is -3.38% (inactive). On the same count and under the same terms, under `Cc1ccc(OCCn2c(C)nc3ccccc32)cc1` stands 15% (inactive). In the case of `Fc1cccc2c1[nH]c(=S)n2CCOc1ccccc1`, the “activity change, negative = cytotoxicity” value was 12.8% (inactive). Turning to `S=c1[nH]c2ccccc2n1CCOc1ccc(Cl)cc1`, the “activity change, negative = cytotoxicity” value is -7.15% (inactive).

`Cc1ccc(OCCn2c(=S)[nH]c3ccccc32)c(C(C)C)c1`: the result was inactive. For `CCOc1ccc(OCCn2c(=S)[nH]c3ccccc32)cc1`, the “activity change, negative = cytotoxicity” value was -26.2% (inactive). For the compound `c1ccc(OCCn2cnc3ccccc32)cc1`, the “activity change, negative = cytotoxicity” value was -27.1% (inactive). Same read-out and setting: under `COC(=O)C1=C(C)N(Cc2ccc(Br)cc2)C(=S)NC1c1ccc(OC)cc1` (stereo not drawn) stands -26.8% (inactive).
